Hit rate of the full screen: of about 5,500 compounds, about 2,000 (36%) were called active. About 18% were inconclusive and are not listed. Rule as the data show it: active = normalized growth mostly below about 0.91 (no sharp cut-off); inconclusive = no clear call, values can overlap the other calls; inactive = mostly above about 0.92. The list shows a part of the results.
Test: chemical genetic growth profiling, strain panel (AID 1159580);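 also: tested at 20 µM; growth read once vehicle control cultures reached saturation at 30 °C; 1 = growth at the plate median or of vehicle wells; lower values mean less growth of the strain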
Conditions: S. cerevisiae deletion strains, growth OD

Measured: normalized growth

COC1CC(OC2CCC3(C)C(CCC4C3CCC3(C)C(C5=CC(=O)OC5)C(OC(C)=O)CC43O)C2)OC(C)C1O (configuration not stated)
inactive: locus YAL021C, strain ccr4, hits give low values 0.998 | locus YAL026C, strain drs2, hits give low values 1.02 | locus YAL030W, strain snc1, hits give low values 1.01 | locus YBL061C, strain skt5, hits give low values 1.02 | locus YBR009C, strain hhf1, hits give low values 1.02 | locus YBR023C, strain chs3, hits give low values 1.02 | locus YBR171W, strain sec66, hits give low values 1.03 | locus YBR231C, strain swc5, hits give low values 1.02 | locus YBR279W, strain paf1, hits give low values 1.01 | locus YCL011C, strain gbp2, hits give low values 1.02 | locus YCL016C, strain dcc1, hits give low values 1.01 | locus YCL061C, strain MRC1, hits give low values 1.02 | locus YCL069W, strain vba3, hits give low values 1.02 | locus YCR088W, strain abp1, hits give low values 1.02 | locus YDL005C, strain med2, hits give low values 1.03 | locus YDL040C, strain nat1, hits give low values 1.01 | locus YDR001C, strain nth1, hits give low values 1.02 | locus YDR069C, strain doa4, hits give low values 1.01 | locus YDR137W, strain rgp1, hits give low values 1 | locus YDR159W, strain sac3, hits give low values 1.04 | locus YDR195W, strain ref2 1.03 | locus YDR297W, strain sur2, hits give low values 1.03 | locus YDR334W, strain swr1, hits give low values 1.03 | locus YDR335W, strain msn5, hits give low values 1.03 | locus YDR392W, strain spt3, hits give low values 0.984 | locus YEL003W, strain gim4, hits give low values 1.02 | locus YEL037C, strain rad23, hits give low values 1.02 | locus YEL061C, strain CIN8 (second series), hits give low values 1.02 | locus YER015W, strain faa2, hits give low values 1.02 | locus YER016W, strain bim1, hits give low values 1.02 | locus YER111C, strain swi4, hits give low values 1.03 | locus YER155C, strain BEM2 (second series), hits give low values 1.03 | locus YFR010W, strain ubp6, hits give low values 1.03 | locus YGL167C, strain pmr1, hits give low values 1.02 | locus YGL173C, strain kem1, hits give low values 1.03 | locus YGL227W, strain vid30, hits give low values 1.02 | locus YGL240W, strain doc1, hits give low values 1.01 | locus YGL253W, strain hxk2, hits give low values 1.03 | locus YHR013C, strain ard1, hits give low values 1.03 | locus YHR027C, strain rpn1, hits give low values 1.03 | locus YHR142W, strain chs7, hits give low values 1.02 | locus YJL092W, strain hpr5, hits give low values 1.03 | locus YJL095W, strain BCK1 (second series), hits give low values 1.01 | locus YJL115W, strain asf1, hits give low values 1.03 | locus YJL129C, strain trk1, hits give low values 1.02 | locus YJL154C, strain vps35, hits give low values 1.02 | locus YJL164C, strain tpk1, hits give low values 1 | locus YJL166W, strain qcr8, hits give low values 1.03 | locus YJL187C, strain SWE1, hits give low values 1.01 | locus YKL160W, strain elf1, hits give low values 1.01 | locus YKR026C, strain gcn3, hits give low values 1.02 | locus YKR091W, strain srl3, hits give low values 1.01 | locus YLL001W, strain dnm1, hits give low values 1.02 | locus YLL026W, hits give low values 1.02 | locus YLL041C, strain sdh2, hits give low values 1.02 | locus YLR027C, strain aat2, hits give low values 1.01 | locus YLR221C, strain rsa3, hits give low values 1.03 | locus YLR258W, strain gsy2, hits give low values 1.01 | locus YLR262C, strain YPT6 (second series), hits give low values 1.04 | locus YLR320W, strain mms22, hits give low values 1.01 | locus YLR342W, strain FKS1, hits give low values 1.02 | locus YLR357W, strain rsc2, hits give low values 1.06 | locus YLR370C, strain arc18, hits give low values 1.02 | locus YLR384C, strain iki3, hits give low values 1.02 | locus YML120C, strain ndi1, hits give low values 1.01 | locus YMR058W, strain fet3, hits give low values 1.04 | locus YMR125W, strain sto1, hits give low values 1.02 | locus YMR129W, hits give low values 1.01 | locus YMR205C, strain PFK2, hits give low values 1.01 | locus YMR231W, strain pep5, hits give low values 1.02 | locus YNL071W, strain lat1, hits give low values 1.02 | locus YNL209W, strain ssb2, hits give low values 1.01 | locus YNL248C, strain rpa49, hits give low values 0.939 | locus YNL322C, strain KRE1 (second series), hits give low values 1.03 | locus YNR049C, strain mso1, hits give low values 1.01 | locus YOR001W, strain rrp6, hits give low values 1.02 | locus YOR070C, strain gyp1, hits give low values 1.03 | locus YOR080W, strain dia2, hits give low values 1.02 | locus YOR083W, strain WHI5, hits give low values 1 | locus YOR106W, strain vam3, hits give low values 1.01 | locus YOR265W, strain rbl2, hits give low values 1.01 | locus YOR270C, strain vph1, hits give low values 1.02 | locus YOR290C, strain snf2, hits give low values 0.986 | locus YPL051W, strain arl3, hits give low values 1.01 | locus YPL078C, strain atp4, hits give low values 1.01 | locus YPL106C, strain sse1, hits give low values 1.01 | locus YPL240C, strain hsp82, hits give low values 1.02

— PubChem BioAssay AID1159580 (chemical genetic matrix, 2015)
